The text below walks through data of PubChem BioAssay (Tox21).

Values without a mark were called inactive. Results filed as inconclusive are left out. The source made the active and inactive calls. The call rests on the fitted dose curve.

Assay [1] concerns the target Acetylcholinesterase (Homo sapiens) (UniProt P22303). Briefly: Acetylcholinesterase (AChE) small molecule antagonists: colormetric cell-based qHTS assay (AID 1347395). Further: nearly all actives have a fitted effect of over 30% in size. In outline: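 Colorimetric read-out: DTNB detects thiocholine released when cellular AChE in SH-SY5Y cells hydrolyses acetylthiocholine. Cells attached overnight, received compound for 30 min at 37 C, then substrate mix for 90 min at 37 C.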
For orientation: qHTS replaces the single test concentration by a dilution series.

Assay [2] has the same target. The assay is described as follows: Acetylcholinesterase (AChE) small molecule antagonists: enzyme-based qHTS assay (AID 1347397). Further: nearly all actives have a fitted effect of over 55% in size. Particulars: Potency: AChE enzyme activity inhibition; outcome: AChE enzyme activity inhibition. In a few lines:
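Recombinant human AChE, dispensed at 50 mU/mL, was preincubated with Tox21 10K compounds or DMSO vehicle for 30 min at room temperature. DTNB plus acetylthiocholine was then added, and thiocholine was measured colorimetrically after a further 10 min.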

The target is the same in assay [3]. The assay is described as follows: Acetylcholinesterase (AChE) small molecule antagonists: fluorescence cell-based qHTS assay (AID 1347398). Further: nearly all actives have a fitted effect of over 50% in size. Further: potency means the concentration at half of the fitted maximal effect. Particulars: Potency: AChE activity; outcome: AChE activity. In outline: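 Human SH-SY5Y cells were plated overnight at 37 C, exposed to compound for 30 min at 37 C, 5% CO2, then given acetylthiocholine plus Thiolite Green for 40 min at room temperature; thiocholine fluorescence (Ex/Em 490/520 nm) reports endogenous AChE activity.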

The target is the same in assay [4]. The assay is described as follows: Acetylcholinesterase (AChE) small molecule antagonists: enzyme-based qHTS assay with human liver microsomes (AID 1347399). Further: nearly all actives have a fitted effect of over 60% in size. Particulars: Potency: qHTS inhibition; outcome: qHTS inhibition. In outline: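 Recombinant human AChE (50 mU/mL in the enzyme mix) and human liver microsomes (0.25 mg/mL final) were preincubated with compound and NADPH (0.25 mg/mL final) for 30 min at 37 C. Acetylthiocholine/DTNB was then added; thiocholine was read colorimetrically after 10 min at room temperature.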
On the % scale 0 is the no-effect control and ±100 the full control effect.

Sequence of Acetylcholinesterase (Homo sapiens) (P22303 whole entry, looked up): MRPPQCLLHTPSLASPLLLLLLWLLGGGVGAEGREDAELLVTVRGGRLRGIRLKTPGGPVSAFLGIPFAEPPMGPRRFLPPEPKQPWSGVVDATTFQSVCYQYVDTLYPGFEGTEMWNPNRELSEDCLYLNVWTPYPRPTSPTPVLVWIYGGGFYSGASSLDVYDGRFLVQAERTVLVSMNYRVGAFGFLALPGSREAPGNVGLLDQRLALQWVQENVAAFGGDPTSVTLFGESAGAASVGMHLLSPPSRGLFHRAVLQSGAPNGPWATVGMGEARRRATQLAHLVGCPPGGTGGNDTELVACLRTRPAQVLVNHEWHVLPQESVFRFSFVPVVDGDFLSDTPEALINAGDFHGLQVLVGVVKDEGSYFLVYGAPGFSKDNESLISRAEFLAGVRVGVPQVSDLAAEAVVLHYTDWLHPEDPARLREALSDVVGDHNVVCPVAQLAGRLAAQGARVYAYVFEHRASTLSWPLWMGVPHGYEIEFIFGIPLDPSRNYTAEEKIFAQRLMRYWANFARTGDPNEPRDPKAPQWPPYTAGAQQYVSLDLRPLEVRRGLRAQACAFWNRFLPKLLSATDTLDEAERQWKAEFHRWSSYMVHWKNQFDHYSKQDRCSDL

As to `CCCCOC(=O)/C=C\C(=O)OCCCC`, the Potency result in assay [1], in assay [2], in assay [3] and in assay [4] was “inactive” throughout.

With `OC(CCN1CCCCC1)(c1ccccc1)C1CC2C=CC1C2` (stereo unspecified), the Potency result in assay [1], in assay [2], in assay [3] and in assay [4] was “inactive” each time.

For `C[C@H]1c2cccc(O)c2C(O)=C2C(=O)[C@]3(O)C(O)=C(C(N)=O)C(=O)[C@@H](N(C)C)[C@@H]3[C@@H](O)[C@@H]21`, the Potency entry in assay [1], in assay [2], in assay [3] and in assay [4] was “inactive” throughout.

As to `CC(=O)O[C@@H]1CC2CCC1(C)C2(C)C` (stereo partly specified), the Potency entry in assay [1], in assay [2], in assay [3] and in assay [4] was “inactive” throughout.

Regarding `CCc1c(Br)c(Br)c(Br)c(Br)c1Br`, the Potency result in assay [1], in assay [2], in assay [3] and in assay [4] was “inactive” each time.

For the compound `CCOc1ccc2[nH]cc(C(=O)NCc3ccccc3)c(=O)c2n1`, the Potency result in assay [1], in assay [2], in assay [3] and in assay [4] was “inactive” each time.

As to `CC(C)(C)c1cc(CCC(=O)NCCCCCCNC(=O)CCc2cc(C(C)(C)C)c(O)c(C(C)(C)C)c2)cc(C(C)(C)C)c1O`, the Potency result in assay [1], in assay [2], in assay [3] and in assay [4] was “inactive” each time.

In the case of `O=C(/C=C/c1ccc(O)c(O)c1)O[C@@H]1C[C@](O)(C(=O)O)C[C@@H](O)[C@H]1O`, the Potency result in assay [1], in assay [2], in assay [3] and in assay [4] was “inactive” in each case.

For `CC(=C(CCOC(=O)C(C)C)SSC(CCOC(=O)C(C)C)=C(C)N(C=O)Cc1cnc(C)nc1N)N(C=O)Cc1cnc(C)nc1N`, the Potency result in assay [1], in assay [2], in assay [3] and in assay [4] was “inactive” throughout.

Regarding `CC(C)(O)CCCC1=CCC(C=O)CC1` (stereo unspecified), the Potency entry in assay [1], in assay [2], in assay [3] and in assay [4] was “inactive” each time.

On to `O=c1c(-c2ccccc2)c1-c1ccccc1`, for which the Potency entry in assay [1], in assay [2], in assay [3] and in assay [4] was “inactive” each time.

As to `CCCCCCOC(=O)CC`, the Potency entry in assay [1], in assay [2], in assay [3] and in assay [4] was “inactive” throughout.

With `O=C1C=CC(=O)N1c1cccc(N2C(=O)C=CC2=O)c1`, the Potency entry in assay [1], in assay [2] and in assay [4] was “inactive” in each case. In addition, the Potency in assay [3] was 44.8 µM (active).

`O=C1CCCC(=O)C1`: the Potency result in assay [1], in assay [2], in assay [3] and in assay [4] was “inactive” each time.

In the case of `CCCCCCCCCCCCCCC[C@H](O)[C@@H](N)CO`, the Potency result in assay [1], in assay [2], in assay [3] and in assay [4] was “inactive” throughout.

Consider `CCn1nc(Cc2ccccc2)cc1C1CCN(C[C@H]2C[C@H](N(C)[C@@H](C(=O)O)C(C)C)C[C@@H]2c2cccc(F)c2)CC1`, for which the Potency result in assay [1], in assay [2], in assay [3] and in assay [4] was “inactive” in each case.

`CC(C)(C)OC(=O)c1ccccc1C(=O)O`: the Potency result in assay [1], in assay [2], in assay [3] and in assay [4] was “inactive” each time.

Turning to `Cc1cc(S(=O)(=O)O)ccc1N=Nc1c(O)ccc2ccccc12`, the Potency entry in assay [1], in assay [2], in assay [3] and in assay [4] was “inactive” in each case.

As for `CCC(C)C(=O)OCCc1ccccc1` (stereo unspecified), the Potency entry in assay [1], in assay [2], in assay [3] and in assay [4] was “inactive” each time.

Regarding `CC(CSC(=O)c1ccccc1)C(=O)N1C[C@@H](Sc2ccccc2)C[C@H]1C(=O)O` (stereo partly specified), the activity, negative = inhibition in assay [1] was 0.861% [at 23.6 µM]. In addition, the values for the activity change, negative = inhibition in assay [2], in assay [3] and in assay [4] were -0.415% [at 23.6 µM], 13.2% [at 23.8 µM] and 2.18% [at 23.6 µM], respectively.

For `CC(C)(COC(=O)c1ccccc1)COC(=O)c1ccccc1`, the Potency result in assay [1], in assay [2], in assay [3] and in assay [4] was “inactive” each time.

In the case of `CC(=O)OC(OC(C)=O)c1ccc([N+](=O)[O-])o1`, the Potency result in assay [1], in assay [2], in assay [3] and in assay [4] was “inactive” in each case.

In the case of `CCCCCOc1ccccc1/C(=C\SC)n1ccnc1`, the Potency result in assay [1], in assay [2], in assay [3] and in assay [4] was “inactive” each time.

Regarding `CCCCCOC(=O)c1ccc(O)cc1`, the Potency entry in assay [1], in assay [2], in assay [3] and in assay [4] was “inactive” in each case.

Turning to `CCCCCCCCO[C@@H]1O[C@H](CO)[C@@H](O)[C@H](O)[C@H]1O`, the Potency result in assay [1], in assay [2], in assay [3] and in assay [4] was “inactive” in each case.

Turning to `COc1ccc([C@@H]2Sc3ccccc3NC(=O)[C@@H]2O)cc1`, the Potency entry in assay [1], in assay [2], in assay [3] and in assay [4] was “inactive” each time.

With `Clc1ccnc(Cl)n1`, the Potency entry in assay [1], in assay [2], in assay [3] and in assay [4] was “inactive” each time.

`O=C(O)c1ccc(CO)o1`: the Potency entry in assay [1], in assay [2], in assay [3] and in assay [4] was “inactive” in each case.

Turning to `O=C(CCS)OCC(COC(=O)CCS)(COC(=O)CCS)COC(=O)CCS`, the Potency result in assay [1], in assay [2], in assay [3] and in assay [4] was “inactive” in each case.

For `Cc1cc(OI)c(C(C)C)cc1-c1cc(C(C)C)c(OI)cc1C`, the Potency entry in assay [1], in assay [2], in assay [3] and in assay [4] was “inactive” in each case.

Turning to `CCCCCCCCCCCCCCCCOS(=O)(=O)O`, the Potency entry in assay [1], in assay [2], in assay [3] and in assay [4] was “inactive” each time.

In the case of `CC(C)c1ccc2c(c1)CC[C@H]1[C@](C)(CN)CCC[C@]21C`, the Potency entry in assay [1], in assay [2], in assay [3] and in assay [4] was “inactive” in each case.

With `CC(C(=O)O)c1ccc(CC2CCCC2=O)cc1` (stereo unspecified), the Potency result in assay [1], in assay [2], in assay [3] and in assay [4] was “inactive” in each case.

Turning to `CCOc1ncc(F)c(=O)[nH]1`, the Potency entry in assay [1], in assay [2], in assay [3] and in assay [4] was “inactive” throughout.

Take `CCOC(C)(C)C`: the Potency result in assay [1], in assay [2], in assay [3] and in assay [4] was “inactive” each time.

In the case of `CC(C)(C)c1nnc(NS(=O)(=O)c2ccc(N)cc2)s1`, the Potency entry in assay [1], in assay [2], in assay [3] and in assay [4] was “inactive” throughout.

As for `CC(C)CCCC(C)CC=O` (stereo unspecified), the Potency entry in assay [1], in assay [2], in assay [3] and in assay [4] was “inactive” in each case.

Consider `NS(=O)(=O)c1cc2c(cc1Cl)NC(CSCc1ccccc1)=NS2(=O)=O`, for which the Potency result in assay [1], in assay [2], in assay [3] and in assay [4] was “inactive” each time.

With `CCCC1CCOC(C)S1` (stereo unspecified), the Potency entry in assay [1], in assay [2], in assay [3] and in assay [4] was “inactive” throughout.
